Drawing on PubChem BioAssay (NCI), this text covers growth for 14 compounds.

The panel holds about 83,000 compounds, 20% with a hit somewhere; the sample as a whole holds those more often.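 Percent growth is the endpoint: 0 to 100 indicates growth inhibition (40 means 60% inhibition), 0 means no net growth, and negative values indicate cell death.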 Values without a mark were called inactive. The source made the active and inactive calls. How the source made its calls: active means growth percent below 10; inactive means the rest.

Common to all, as to test: NCI-60 one-dose screen, 48 h (100 = growth as untreated, 0 = no growth, -100 = all killed)
Details in all cases: 10 µM unless noted

For test [1], the system named is NCI-H23 lung.
Test [2] concerns NCI-H226 lung.
In test [3] the test system is NCI-H322M lung.
Test [4] relates to HOP-62 NSCLC.
Test [5] deals with NCI-H460 lung.
The subject of test [6] is HOP-92 NSCLC.
Test [7] relates to NCI-H522 lung.
Test [8] concerns A549/ATCC NSCLC.
Test [9] concerns 786-0 renal.
In test [10] the test system is COLO 205 colon.

For `CCCCCCN(CCCCCC)C(=N)c1ccnc2ccccc12`, the growth in test [1] was 72.5%; in test [2] it was 89.2%; in test [3], 76%; in [4], 100%; in [5], 55.4%; in test [6], 57.5%. The growth in test [7] was 71.7%; in test [8], 78.4%; in test [9], 57%; in test [10], -74.7% (active).
On to `Nc1n[nH]c2cc(F)c([C@@H]3Nc4ccc5[nH]ncc5c4[C@H]4C5CCC(C5)[C@@H]34)cc12` (stereo not given in full), for which the growth in test [1] is 26.4%; in [2], 15%; in [3], 54.7%; in [4], 26.1%; in test [5] it was -11.2% (active); in test [6], 45.7%. For the same compound, the growth in [7] was -19% (active); in test [8], 8.81% (active); in [9], 25.4%; in test [10] it was -26.9% (active).
For the compound `COc1ccc2nc(NC(=O)CSc3nnc4n3S(=O)(=O)c3ccccc3N4c3ccccc3)sc2c1`, the growth in test [1] is 87.4%; in test [2], 101%; in test [3], 91.2%; in test [4], 94.7%; in test [5] it was 104%; in test [6], 46.6%. Besides, the growth in [7] is 64.5%; in test [8], 44.8%; in [9] it was 101%; in test [10] it was 96.1%.
For `COc1ccc2[nH]cc(-c3noc(C(=O)c4cn(C)c5ccc(F)cc45)n3)c2c1`, the growth in test [1] was 90.2%; in [2], 83.5%; in test [3], 96.1%; in [4], 100%; in test [5], 95.6%; in test [6] it was 84.9%. The growth is 92.8% in test [7], 105% in [8], 103% in test [9] and 96% in [10].
Consider `N#Cc1c(-c2ccc(Cl)cc2)nc(N=Nc2c(O)[nH]c3ccc(Cl)cc23)nc1N1CCOCC1`, for which the growth in test [1] was 84.8%; in test [2] it was 85.6%; in test [3] it was 96.5%; in test [4], 96.3%; in [5] it was 98.4%; in [6], 89.5%. In addition, the growth in test [7] was 93.6%; in [8], 102%; in test [9], 103%; in test [10] it was 105%.
As for `COc1cccc(Nc2nc(SC)nc(-c3cccc([N+](=O)[O-])c3)c2C#N)c1`, the growth in [1] is 78.3%; in [2], 19.3%; in test [3] it was 74%; in test [4], 27%; in test [5], 41.7%; in test [6] it was 62.9%. The growth was 72.1% in test [7], 28% in test [8], 36.4% in test [9] and 82.1% in test [10].
For `C/C1=C\CC[C@@]2(C)O[C@H]2[C@H]2OC(=O)C(CN3CCN(CC4C(=O)O[C@H]5[C@H]4CC/C(C)=C/CC[C@@]4(C)O[C@@H]54)CC3)[C@@H]2CC1` (stereo not given in full), the growth in [1] is 98.5%; in test [2], 99.2%; in test [3], 99.3%; in test [4] it was 107%; in [5], 107%; in test [6], 100%. Further, the growth was 33.4% in test [7], 93.5% in [8], 109% in test [9] and 98.2% in [10].
With `O=C(COc1ccc(/C=C2\COc3ccccc3C2=O)cc1)Nc1nccs1`, the growth in test [1] was 79%; in test [2] it was 99%; in test [3] it was 104%; in test [4], 94.6%; in test [5], 102%; in test [6] it was 64.9%. Besides, the growth is 56.5% in test [7], 98.3% in [8], 89.3% in test [9] and 127% in test [10].
As for `COc1ccc(CCNc2nc(SC)nc(-c3cccc([N+](=O)[O-])c3)c2C#N)cc1OC`, the growth in [1] is 92.7%; in [2], 49.2%; in test [3], 88.2%; in test [4], 67.6%; in test [5], 88.5%; in [6], 75.8%. Besides, the growth in test [7] was 66.7%; in [8], 82.2%; in [9], 93.2%; in test [10], 113%.
Consider `COc1ccc(-c2nnc(SCC(=O)c3ccc(Cl)cc3)o2)cc1`, for which the growth was 93.9% in test [1]; 103% in [2]; 108% in [3]; 95.7% in test [4]; 110% in test [5]; 105% in test [6]. For the same compound, the growth is 76.3% in test [7], 92% in test [8], 96.9% in test [9] and 112% in test [10].
`CC(O)CN(CC(C)O)c1ccc2c(c1)Cc1cc([N+](=O)[O-])ccc1-2` (stereo not given): the growth in test [1] is 93.5%; in test [2], 101%; in [3] it was 65.8%; in [4] it was 102%; in test [5], 104%; in test [6], 88.7%. In addition, the growth in test [7] is 80%; in test [8], 119%; in test [9], 107%; in test [10], 104%.
Turning to `Clc1ccc2c(NCCNc3nc(N4CCCCC4)nc4ccccc34)ccnc2c1`, the growth in test [1] was 54.3%; in test [2], -8.68% (active); in [3], 0.0479% (active); in [4] it was -18.2% (active); in test [5], -39.4% (active); in [6], -16% (active). In addition, the growth in [7] was -21.8% (active); in [8], 0.13% (active); in [9], -36.9% (active); in test [10], -84.6% (active).
For `O=C1c2cc3c(cc2-c2c1c1cc(F)c(F)cc1c(=O)n2CCCn1ccnc1)OCO3`, the growth is -11.2% (active) in [1]; -59.4% (active) in test [2]; 14.5% in test [3]; 1.96% (active) in test [4]; -26% (active) in test [5]; -7.1% (active) in [6]. In addition, the growth in test [7] was -26.9% (active); in test [8], -93.5% (active); in test [9], 8.02% (active); in [10], -4.37% (active).
With `COc1cc2c(cc1O)CC[C@@H]1[C@@H]2CC[C@]2(C)[C@@H](OCCCN(C)C)CC[C@@H]12`, the growth in test [1] was -30% (active); in test [2], 9.47% (active); in [3] it was -22.3% (active); in test [4], -57.8% (active); in [5], -61.4% (active); in test [6], -18.2% (active). Moreover, the growth in test [7] is -90.8% (active); in [8], -33.7% (active); in test [9], -83.8% (active); in test [10] it was -71% (active).
